Test results reported in PubChem BioAssay.
The source made the active and inactive calls. No rule for the calls is given here.

Legend:
[1] = test system: Botulinum neurotoxin type F light chain protease (Clostridium botulinum); assay: Clostridium botulinum type F light chain protease inhibitors, microsphere substrate cleavage, validation (AID 588459); conditions: multiplex microsphere protease substrate cleavage assay, flow cytometry; at 10 µM; hits give high values
[2] = biological target: Botulinum neurotoxin type A (Clostridium botulinum) (UniProt P0DPI0); assay: BoNT/A light chain protease inhibitors, biochemical, multiplex microsphere flow cytometry, validation set (AID 588460); conditions: at 10 µM, hits give high values
Botulinum neurotoxin type A (Clostridium botulinum), sequence (P0DPI0 whole entry, looked up): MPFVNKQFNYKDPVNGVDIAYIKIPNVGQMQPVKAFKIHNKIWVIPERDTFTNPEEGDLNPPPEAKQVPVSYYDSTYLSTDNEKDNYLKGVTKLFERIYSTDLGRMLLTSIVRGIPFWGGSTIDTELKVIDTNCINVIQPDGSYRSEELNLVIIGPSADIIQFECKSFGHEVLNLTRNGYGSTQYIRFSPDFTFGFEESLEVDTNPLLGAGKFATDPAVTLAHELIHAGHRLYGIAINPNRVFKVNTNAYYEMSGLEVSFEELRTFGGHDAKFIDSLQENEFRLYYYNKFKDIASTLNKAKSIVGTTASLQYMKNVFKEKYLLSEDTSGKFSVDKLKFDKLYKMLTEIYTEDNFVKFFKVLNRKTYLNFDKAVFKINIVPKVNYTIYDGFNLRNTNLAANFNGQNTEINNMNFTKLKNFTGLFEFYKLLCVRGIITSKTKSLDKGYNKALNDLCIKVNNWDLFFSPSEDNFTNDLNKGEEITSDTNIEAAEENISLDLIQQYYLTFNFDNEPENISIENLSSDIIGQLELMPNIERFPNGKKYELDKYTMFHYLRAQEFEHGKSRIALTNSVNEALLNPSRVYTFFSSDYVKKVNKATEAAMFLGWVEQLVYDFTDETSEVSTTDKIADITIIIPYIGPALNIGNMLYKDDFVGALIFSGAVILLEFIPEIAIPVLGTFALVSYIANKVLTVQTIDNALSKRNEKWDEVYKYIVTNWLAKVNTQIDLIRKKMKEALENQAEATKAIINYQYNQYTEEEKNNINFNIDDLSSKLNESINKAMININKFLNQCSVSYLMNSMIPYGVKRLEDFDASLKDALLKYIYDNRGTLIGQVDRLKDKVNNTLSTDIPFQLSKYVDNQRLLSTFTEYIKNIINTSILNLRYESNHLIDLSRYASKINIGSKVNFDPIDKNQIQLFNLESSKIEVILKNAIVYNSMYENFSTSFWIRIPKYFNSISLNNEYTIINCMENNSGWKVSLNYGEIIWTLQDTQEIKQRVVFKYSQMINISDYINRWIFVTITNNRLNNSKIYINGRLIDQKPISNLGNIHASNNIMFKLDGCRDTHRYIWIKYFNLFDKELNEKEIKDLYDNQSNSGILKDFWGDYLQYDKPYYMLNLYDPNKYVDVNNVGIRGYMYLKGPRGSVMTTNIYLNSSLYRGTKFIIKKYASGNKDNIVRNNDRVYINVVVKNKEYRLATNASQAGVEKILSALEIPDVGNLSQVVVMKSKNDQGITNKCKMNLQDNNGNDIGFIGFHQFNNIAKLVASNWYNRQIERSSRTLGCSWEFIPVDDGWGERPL

[3] = biological target: Lethal factor (Bacillus anthracis) (UniProt P15917); assay: Bacillus anthracis lethal factor inhibition, microsphere flow cytometry protease assay, validation at 10 µM (AID 588461); conditions: multiplex microsphere protease cleavage assay, hits give high values
Lethal factor (Bacillus anthracis), sequence (P15917 whole entry, looked up): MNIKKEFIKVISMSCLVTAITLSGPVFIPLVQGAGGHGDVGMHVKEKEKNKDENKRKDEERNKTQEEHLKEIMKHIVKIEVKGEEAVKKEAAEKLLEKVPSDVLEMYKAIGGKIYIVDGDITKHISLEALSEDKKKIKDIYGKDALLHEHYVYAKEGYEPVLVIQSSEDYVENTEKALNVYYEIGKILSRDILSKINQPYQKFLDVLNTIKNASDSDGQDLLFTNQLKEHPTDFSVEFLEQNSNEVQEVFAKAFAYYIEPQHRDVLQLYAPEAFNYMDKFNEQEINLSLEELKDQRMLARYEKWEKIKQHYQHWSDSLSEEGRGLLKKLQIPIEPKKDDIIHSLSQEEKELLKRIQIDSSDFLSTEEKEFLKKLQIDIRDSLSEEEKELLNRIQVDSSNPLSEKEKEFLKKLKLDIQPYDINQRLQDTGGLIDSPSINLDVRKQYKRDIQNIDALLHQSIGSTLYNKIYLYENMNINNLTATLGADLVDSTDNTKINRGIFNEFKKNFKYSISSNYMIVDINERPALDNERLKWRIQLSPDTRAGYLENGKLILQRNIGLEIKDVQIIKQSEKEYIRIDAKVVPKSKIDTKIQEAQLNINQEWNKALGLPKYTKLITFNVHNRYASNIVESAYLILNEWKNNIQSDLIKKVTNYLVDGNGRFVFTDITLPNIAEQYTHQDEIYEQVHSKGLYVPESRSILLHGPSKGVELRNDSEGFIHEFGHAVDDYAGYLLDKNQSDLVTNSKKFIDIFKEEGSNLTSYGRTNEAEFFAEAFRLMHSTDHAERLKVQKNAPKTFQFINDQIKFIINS

Measured: inhibition

CC1(C)CC(=O)c2cnc(NC(=O)C3CCCC3)nc2C1
inactive: [1] 1.2% | [2] -1.3% | [3] -3.2%

CCc1c(C(C)=O)oc2ccc3c(C)cc(=O)oc3c12
inactive: [1] -1.2% | [2] -2.4% | [3] -2.4%

Cc1ccc(NCCC(=O)c2ccccc2)cc1Cl
inactive: [1] 4.1% | [2] 0.4% | [3] -2.5%

CNc1c2c(nn1C)CCCC2
inactive: [1] 0.6% | [2] -1.3% | [3] -3.5%

CC(=O)c1c(N)nc2n(c1=O)CCCCC2
inactive: [1] -2.9% | [2] -1% | [3] -2.9%

C[C@@H]1C[C@H]2[C@@H]3CCC4=CC(=O)C=C[C@]4(C)[C@@]3(F)[C@@H](O)C[C@]2(C)[C@@]1(O)C(=O)COP(=O)(O)O
inactive: [1] 2.6% | [2] 0.2% | [3] 0.9%

Cc1ccc(Cl)c(OCCCN(C)Cc2ccccc2)c1
inactive: [1] 2.8% | [2] 0.1% | [3] -7.8%

COc1ccc2[nH]c(=O)c(CN(C(=O)c3ccco3)C(C)C)cc2c1
inactive: [1] 0.1% | [2] 1% | [3] 2.1%

O=C(N/C(=C/C=C\c1ccccc1)C(=O)N1CCOCC1)c1ccc(Br)cc1
inactive: [1] 3.8% | [2] 0.6% | [3] -3.6%

CCN(CC)CCNc1ccc(CO)c2sc3ccccc3c(=O)c12
inactive: [1] 0.5% | [2] -0.5% | [3] -7%

CC1(C)S[C@@H]2[C@H](NC(=O)C(C(=O)O)c3ccccc3)C(=O)N2[C@H]1C(=O)O (stereo partly specified)
inactive: [1] 3.8% | [2] 1.2% | [3] -6.1%

CN(C)CCN(Cc1ccc(Cl)cc1)c1ccccn1
inactive: [1] -0.9% | [2] 0.1% | [3] -1.2%

O=C(Nc1ccc(Oc2c(F)c(F)c(F)c(F)c2F)cc1)OC1CCN2Cc3ccccc3N=C12 (stereo unspecified)
inactive: [1] -1.9% | [2] -1.4% | [3] 2.6%

COc1ccc(C(C)N2CC34C=CC(O3)C(C(=O)OCC(C)C)C4C2=O)cc1 (stereo unspecified)
inactive: [1] -1.9% | [2] -1.2% | [3] 0.2%

CC(=O)O[C@]1(C(C)=O)CC[C@H]2[C@@H]3C=C(C)C4=CC(=O)CC[C@]4(C)[C@H]3CC[C@@]21C
inactive: [1] 2% | [2] 1.2% | [3] -4.2%

O=C(O)c1ccc(OCCn2ccnc2)cc1
inactive: [1] 2.9% | [2] -0.2% | [3] -0.6%

COCCN(CCOC)Cc1c(C)[nH]c2c(C)c(C)ccc2c1=O
inactive: [1] 3.4% | [2] -0.6% | [3] -0.3%

C[C@H]1O[C@@H](O[C@H]2[C@@H](O)C[C@H](O[C@H]3[C@@H](O)C[C@H](O[C@H]4CC[C@@]5(C)[C@H](CC[C@@H]6[C@@H]5C[C@@H](O)[C@]5(C)[C@@H](C7=CC(=O)OC7)CC[C@]65O)C4)O[C@@H]3C)O[C@@H]2C)C[C@H](O)[C@@H]1O
inactive: [1] 2.7% | [2] -0.7% | [3] -2.8%

CCn1cc(C(=O)O)c(=O)c2ccc(C)nc21
inactive: [1] 1.3% | [2] -1.5% | [3] -3.9%

CSc1ccc2c(c1)N(CCC1CCCCN1C)c1ccccc1S2 (stereo unspecified)
inactive: [1] -0.1% | [2] -0.8% | [3] -7%

Cc1ccc2ncnc(NCCCCCC(=O)O)c2c1
inactive: [1] 1.7% | [2] -1.1% | [3] -4.7%

OCCOCCN1CCN(C(c2ccccc2)c2ccc(Cl)cc2)CC1 (stereo unspecified)
inactive: [1] 0.1% | [2] -1.8% | [3] 1.1%

O=C(NC(=S)Nc1ccc(N2CCN(C(=O)c3ccccc3)CC2)cc1)c1cccs1
inactive: [1] -8.9% | [2] -3.2% | [3] -10.5%

COc1ccc(CCN(C)CC(=O)Nc2cc(C)nc3ccccc23)cc1OC
inactive: [1] 0.4% | [2] 0.9% | [3] -1.4%

CCCC(CCC)C(=O)OC1C[C@H]2CC[C@@H](C1)[N+]2(C)C (stereo partly specified)
inactive: [1] -1.1% | [2] 1% | [3] 2.3%

CN1/C(=C\C=Nc2ccccc2)C(C)(C)c2ccccc21
inactive: [1] -1.1% | [2] 0.8% | [3] -0.6%

Cc1[nH]nc(-c2ccc(O)cc2O)c1Oc1ccccc1
inactive: [1] 0.6% | [2] -0.4% | [3] -5.3%
